Holding throughout (test): universal protein binding microarray (PBM); transcription factors of Arabidopsis thaliana; high values mean tight binding
In one experiment the target is T1, GST-ANAC019 NAC domain (Arabidopsis thaliana, UniProt Q9C932 14-162).
T1 sequence: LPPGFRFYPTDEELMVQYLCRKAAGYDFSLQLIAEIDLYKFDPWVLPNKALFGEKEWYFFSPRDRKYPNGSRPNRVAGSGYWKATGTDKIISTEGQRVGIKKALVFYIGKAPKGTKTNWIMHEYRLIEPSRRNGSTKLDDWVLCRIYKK
To be noted: protein: recombinant; tags: GST; chain copies: 2; dsDNA, one strand shown. An outline of the steps: (§1)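 Each value is a normalised enrichment score (E-score) describing binding. The GST-tagged proteins, NAC-domain, full-length or DNA-binding-domain, were induced in cells (zinc-finger proteins with zinc acetate added) and purified on glutathione–Sepharose 4B. They were applied at 200 to 500 nM final, in duplicate, to double-stranded custom all-10-mer Agilent 4 × 180K arrays, and gapped and ungapped 8-mers were scored.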

Another experiment concerns the target T2, GST-NAP(1-166) (Arabidopsis thaliana, UniProt O49255 1-166).
T2 sequence: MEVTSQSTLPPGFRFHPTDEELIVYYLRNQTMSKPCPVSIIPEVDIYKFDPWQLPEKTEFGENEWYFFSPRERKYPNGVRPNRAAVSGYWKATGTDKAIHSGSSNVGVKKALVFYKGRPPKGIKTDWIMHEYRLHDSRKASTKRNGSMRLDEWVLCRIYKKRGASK
To be noted: protein: recombinant; tags: GST; chain copies: 2; dsDNA, one strand shown. An outline of the steps:
as §1

Another experiment concerns the target T3, GST-NTL8 NAC domain (Arabidopsis thaliana, UniProt Q9XIN7 14-156).
T3 sequence: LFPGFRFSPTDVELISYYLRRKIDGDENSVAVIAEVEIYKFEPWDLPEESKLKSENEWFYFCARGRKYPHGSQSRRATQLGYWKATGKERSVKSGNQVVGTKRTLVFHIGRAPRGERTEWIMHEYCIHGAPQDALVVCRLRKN
To be noted: protein: recombinant; tags: GST; chain copies: 2; dsDNA, one strand shown. A digest of the protocol:
as §1

A further experiment concerns the target GST-WRKY1(266-371) (Arabidopsis thaliana, UniProt Q9SI37 266-371). To be noted: protein: recombinant; tags: GST; dsDNA, one strand shown. A digest of the protocol:
as §1

For another experiment, the target named is GST-NTL6(1-168) (Arabidopsis thaliana, UniProt Q9SCK6 1-168). The note with it: protein: recombinant; tags: GST; chain copies: 2; dsDNA, one strand shown. An outline of the steps:
as §1

For the next experiment, the target named is T4, GST-ANAC055(1-171) (Arabidopsis thaliana, UniProt Q9LDY8 1-171).
T4 sequence: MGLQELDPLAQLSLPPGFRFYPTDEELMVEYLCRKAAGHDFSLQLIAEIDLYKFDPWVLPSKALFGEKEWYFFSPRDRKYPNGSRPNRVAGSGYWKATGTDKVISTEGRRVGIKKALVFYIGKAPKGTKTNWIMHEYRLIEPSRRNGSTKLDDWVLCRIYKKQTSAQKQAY
The note with it: protein: recombinant; tags: GST; chain copies: 2; dsDNA, one strand shown. An outline of the steps: as §1

The target of the next experiment is T5, GST-ATAF1 NAC domain (Arabidopsis thaliana, UniProt Q39013 7-158).
T5 sequence: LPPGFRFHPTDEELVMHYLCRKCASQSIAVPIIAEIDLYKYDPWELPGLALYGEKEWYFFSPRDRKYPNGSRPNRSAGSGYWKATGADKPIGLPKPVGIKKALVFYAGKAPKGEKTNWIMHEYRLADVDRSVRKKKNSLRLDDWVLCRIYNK
The note with it: protein: recombinant; tags: GST; chain copies: 2; dsDNA, one strand shown. A digest of the protocol:
as §1

Experiment [1] has as its target T6, GST-ANAC092(1-285) full length (Arabidopsis thaliana, UniProt Q9FKA0 1-285).
T6 sequence: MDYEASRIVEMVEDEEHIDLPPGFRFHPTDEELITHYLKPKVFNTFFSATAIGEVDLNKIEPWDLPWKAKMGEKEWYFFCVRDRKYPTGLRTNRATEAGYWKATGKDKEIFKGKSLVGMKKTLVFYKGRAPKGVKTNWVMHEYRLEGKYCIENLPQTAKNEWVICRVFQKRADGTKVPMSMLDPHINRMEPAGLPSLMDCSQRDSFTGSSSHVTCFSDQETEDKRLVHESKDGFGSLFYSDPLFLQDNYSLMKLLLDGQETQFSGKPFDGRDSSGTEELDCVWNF
The note with it: protein: recombinant; tags: GST; chain copies: 2; dsDNA, one strand shown. An outline of the steps:
as §1

The next experiment has as its target T7, GST-NST2(1-184) (Arabidopsis thaliana, UniProt Q9M274 1-184).
T7 sequence: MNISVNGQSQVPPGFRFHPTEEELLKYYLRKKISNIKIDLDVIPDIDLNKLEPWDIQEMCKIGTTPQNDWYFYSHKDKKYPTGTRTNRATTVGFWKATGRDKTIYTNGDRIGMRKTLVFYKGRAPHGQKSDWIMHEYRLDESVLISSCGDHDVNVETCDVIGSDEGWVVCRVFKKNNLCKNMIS
The note with it: protein: recombinant; tags: GST; chain copies: 2; dsDNA, one strand shown. A digest of the protocol: as §1

Another experiment deals with T8, GST-ANAC092(1-176) (Arabidopsis thaliana, UniProt Q9FKA0 1-176).
T8 sequence: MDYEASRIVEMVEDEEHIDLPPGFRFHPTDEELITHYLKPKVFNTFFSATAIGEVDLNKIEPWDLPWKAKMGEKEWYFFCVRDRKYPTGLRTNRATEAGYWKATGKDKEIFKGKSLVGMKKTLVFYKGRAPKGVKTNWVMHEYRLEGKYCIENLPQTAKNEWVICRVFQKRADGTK
The note with it: protein: recombinant; tags: GST; chain copies: 2; dsDNA, one strand shown. An outline of the steps: as §1

From article PMC4081100, “A DNA-binding-site landscape and regulatory network analysis for NAC transcription factors in Arabidopsis thaliana” come the findings set out here.

GST-NTL6(1-168), sequence (Q9SCK6 1-168): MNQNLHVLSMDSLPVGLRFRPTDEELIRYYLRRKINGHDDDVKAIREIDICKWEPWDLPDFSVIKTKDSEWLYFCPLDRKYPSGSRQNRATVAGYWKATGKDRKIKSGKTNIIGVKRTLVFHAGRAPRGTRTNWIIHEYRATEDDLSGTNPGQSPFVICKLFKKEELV
GST-WRKY1(266-371), sequence (Q9SI37 266-371): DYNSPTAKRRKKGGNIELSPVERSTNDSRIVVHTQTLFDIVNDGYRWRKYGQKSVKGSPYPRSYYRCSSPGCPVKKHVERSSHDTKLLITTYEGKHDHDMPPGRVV

With CGTTGACC, the binding signal with GST-ANAC019 NAC domain was 0.0797 E-score; in the experiment with GST-NAP(1-166), 0.0594 E-score; in the experiment with GST-NTL8 NAC domain, 0.123 E-score; with GST-WRKY1(266-371), 0.496 E-score.
Regarding AGGTCAAT, the binding signal with GST-NTL6(1-168) is 0.137 E-score; in the experiment with GST-ANAC055(1-171), 0.0969 E-score; with GST-WRKY1(266-371), 0.478 E-score.
With GCAGTCAA, the binding signal worked out at 0.0666 E-score with GST-ATAF1 NAC domain, 0.0815 E-score with GST-NAP(1-166), 0.0556 E-score with GST-NTL8 NAC domain and 0.478 E-score in the experiment with GST-WRKY1(266-371).
GAAAGTCA: the binding signal was found to be 0.0574 E-score with GST-ATAF1 NAC domain, 0.0781 E-score in experiment [1] and 0.461 E-score with GST-WRKY1(266-371).
AGTCAGAC: the binding signal in the experiment with GST-ANAC019 NAC domain worked out at 0.0719 E-score; with GST-WRKY1(266-371), 0.442 E-score.
The corresponding values for CCGTCAAC are 0.0816 E-score and 0.451 E-score.
On the same counts, the results for GCTGACCA are 0.0761 E-score and 0.462 E-score.
For AGTCAATG, the binding signal with GST-ATAF1 NAC domain was determined as 0.0527 E-score; with GST-NST2(1-184) it was 0.0628 E-score; in the experiment with GST-WRKY1(266-371), 0.481 E-score.
For the sequence CAGTCAGA, the binding signal with GST-ANAC019 NAC domain is 0.0745 E-score; with GST-WRKY1(266-371) it was 0.404 E-score.
On the same counts, the results for GGTGGTCA are 0.0992 E-score and 0.43 E-score.
On to CACGGTCA, for which the binding signal in the experiment with GST-ANAC019 NAC domain is 0.052 E-score; with GST-NTL8 NAC domain, 0.063 E-score; in the experiment with GST-WRKY1(266-371), 0.44 E-score.
Take AGGTTGAC: the binding signal in the experiment with GST-ATAF1 NAC domain came to 0.13 E-score; with GST-WRKY1(266-371), 0.474 E-score.
On to GTCGTTGA, for which the binding signal in experiment [1] turned out to be 0.0529 E-score; with GST-NST2(1-184), 0.0569 E-score; with GST-WRKY1(266-371) it was 0.43 E-score.
Take CTGGGTCA: the binding signal was 0.0748 E-score in experiment [1] and 0.439 E-score with GST-WRKY1(266-371).
With AGGTAACC, the binding signal in the experiment with GST-ANAC092(1-176) was found to be 0.148 E-score; in the experiment with GST-NTL6(1-168), 0.105 E-score; in [1] it was 0.137 E-score; in the experiment with GST-NTL8 NAC domain, 0.442 E-score.
For the sequence AAGTCGTC, the binding signal in the experiment with GST-NAP(1-166) came out at 0.156 E-score; with GST-WRKY1(266-371), 0.419 E-score.
Take AGGGTCAA: the binding signal with GST-NTL8 NAC domain was found to be 0.0535 E-score; with GST-WRKY1(266-371) it was 0.483 E-score.
For the sequence ATTCCCCC, the binding signal in the experiment with GST-NTL6(1-168) came to 0.146 E-score; in the experiment with GST-NTL8 NAC domain, 0.402 E-score.
Consider ATTGACCG, for which the binding signal in experiment [1] is 0.0505 E-score; with GST-WRKY1(266-371), 0.487 E-score.
Take GGTCAATA: the values for the binding signal (in experiment [1]; with GST-NAP(1-166); with GST-WRKY1(266-371)) were 0.0505 E-score, 0.0842 E-score and 0.482 E-score, respectively.
With CGAGGTCA, the figures for the binding signal with GST-NTL8 NAC domain and with GST-WRKY1(266-371) were 0.0549 E-score and 0.425 E-score, respectively.
For ACGACCAA, the binding signal with GST-NAP(1-166) is 0.103 E-score; in the experiment with GST-WRKY1(266-371), 0.416 E-score.
AGGGTAAC: the binding signal in the experiment with GST-ANAC092(1-176) is 0.059 E-score; with GST-NTL6(1-168), 0.0788 E-score; in experiment [1], 0.0751 E-score; with GST-NTL8 NAC domain, 0.416 E-score.
In the case of GGGAAACC, the values for the binding signal with GST-ANAC092(1-176) and with GST-NTL8 NAC domain were 0.144 E-score and 0.443 E-score, respectively.
For AGTCAAGC, the values for the binding signal in the experiment with GST-NTL8 NAC domain and in the experiment with GST-WRKY1(266-371) were 0.0828 E-score and 0.459 E-score, respectively.
Turning to GGTCAACA, the binding signal turned out to be 0.0705 E-score with GST-NST2(1-184) and 0.493 E-score in the experiment with GST-WRKY1(266-371).
On to GAGGGAAA, for which the binding signal in the experiment with GST-ANAC092(1-176) is 0.11 E-score; with GST-NTL6(1-168), 0.11 E-score; with GST-ANAC019 NAC domain, 0.154 E-score; in the experiment with GST-NAP(1-166) it was 0.0766 E-score; with GST-NTL8 NAC domain, 0.472 E-score.
With AGGTCAAC, the binding signal was determined as 0.051 E-score in the experiment with GST-ATAF1 NAC domain, 0.0726 E-score in the experiment with GST-NTL8 NAC domain and 0.492 E-score with GST-WRKY1(266-371).
As for GACCGTCA, the binding signal in the experiment with GST-NAP(1-166) worked out at 0.0503 E-score; in the experiment with GST-WRKY1(266-371), 0.407 E-score.
The corresponding values for GGTCTTCA are 0.0664 E-score and 0.431 E-score.
On the same counts, the results for CAATTGAC are 0.054 E-score and 0.435 E-score.
On to TACGGTCA, for which the binding signal with GST-NAP(1-166) was determined as 0.0976 E-score; with GST-WRKY1(266-371) it was 0.442 E-score.
For the sequence GGAGGAAA, the binding signal with GST-ANAC092(1-176) amounted to 0.124 E-score; in the experiment with GST-NTL6(1-168), 0.146 E-score; with GST-NTL8 NAC domain, 0.459 E-score.
As for GGGTTGAC, the binding signal in the experiment with GST-NAP(1-166) worked out at 0.0845 E-score; with GST-WRKY1(266-371) it was 0.477 E-score.
For the sequence ACGGTCAA, the binding signal was 0.0716 E-score in experiment [1] and 0.49 E-score with GST-WRKY1(266-371).
For the sequence CGGTCAAA, the binding signal with GST-NST2(1-184) was determined as 0.0603 E-score; with GST-NTL8 NAC domain it was 0.0552 E-score; with GST-WRKY1(266-371), 0.49 E-score.
AGTCGTCG: the binding signal in the experiment with GST-NAP(1-166) worked out at 0.119 E-score; with GST-WRKY1(266-371), 0.432 E-score.
For CTCGGTCA, the values for the binding signal with GST-NTL8 NAC domain and with GST-WRKY1(266-371) were 0.0649 E-score and 0.451 E-score, respectively.
In the case of AGGTTACC, the binding signal came out at 0.0662 E-score in the experiment with GST-ANAC092(1-176), 0.0729 E-score in the experiment with GST-ANAC019 NAC domain, 0.182 E-score in experiment [1] and 0.437 E-score with GST-NTL8 NAC domain.
